We go through 40 compounds from PubChem BioAssay AID1069 (NMMLSC, 2008).

Active and inactive are the calls of the source.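 Rule for the calls: active = high combined rank on largest and smallest cell-count-weighted shift across three tests, rank score above 45, floors 50 and 25 (some results past the limit were not filed as active); inactive = the rest.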

The experiment is described as follows: activators of LNCaP cell differentiation, retest, confirmation, side scatter shift, flow cytometry (AID 1069).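 Note: LNCaP human prostate cancer cells in low-serum medium with charcoal-stripped FBS; percent of cells with raised granularity gated so DMSO controls show 10%.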 Conditions: 4 d, stronger effect = higher value. On the technique in general: A flow cytometer gives signals particle by particle.

As to `CCOC(=O)c1cc2c(=O)n3ccccc3nc2n(CCCOC)c1=NC(=O)c1cccnc1`, the side scatter shift (at 100 µM) was 9.9% (inactive) and the side scatter shift (side scatter shift, at 10 µM) stood at 5.75%.
Regarding `O=C(CN1CCC(n2nnc3cc(F)ccc32)CC1)Nc1ccc2c(c1)CCC2`, the side scatter shift (at 100 µM) is 6.2% (inactive) and the side scatter shift (side scatter shift, at 10 µM) was 1.9%.
On to `Cc1oc(-c2ccccc2F)nc1CN1CCC(C(=O)NCc2cccnc2)CC1`, for which the side scatter shift by setting is: (at 100 µM) 8.3% (inactive); (side scatter shift, at 10 µM) 3.9%.
On the same counts, the results for `CCOC(=O)CSc1nnc(CNC(=O)c2ccccc2OC)n1-c1ccc(OC)cc1` are 11.3% (inactive) and 4.3%.
For the compound `Cc1cc(NC(=O)CSc2nnc(C3CC3)n2C)no1`, the side scatter shift is 11.6% (inactive) (at 100 µM) and 9.3% (side scatter shift, at 10 µM).
In the same order, the values of `O=C(NC1CCCC1)C1CCN(S(=O)(=O)c2cccc3cccnc23)CC1` are 15.9% (inactive) and 1.65%.
On to `CC(C)N1CCC2(CC1)N=C(c1ccc3c(c1)OCO3)CC(c1cc(Cl)ccc1O)N2` (stereo not given), for which the side scatter shift runs as follows: (at 100 µM) 26.1% (inactive); (side scatter shift, at 10 µM) 18.8%.
For the compound `Cc1ccc(-c2noc(CCC(=O)NCCCN3CCN(c4ccc(F)cc4)CC3)n2)cc1`, the side scatter shift is, setting by setting: (at 100 µM) 0% (inactive); (side scatter shift, at 10 µM) 17.4%.
For the compound `CCOC(=O)Cn1nc(-c2ccc(Cl)cc2)cc1N`, the side scatter shift was 11.4% (inactive) (at 100 µM) and 4.7% (side scatter shift, at 10 µM).
Take `O=C(Cn1c(=O)[nH]c2ccsc2c1=O)NC1CCCCCC1`: the side scatter shift runs as follows: (at 100 µM) 2.5% (inactive); (side scatter shift, at 10 µM) 5.85%.
In the case of `CCCCC(=O)NCCc1ccc(S(N)(=O)=O)cc1`, the side scatter shift is 12.6% (inactive) (at 100 µM) and 11.9% (side scatter shift, at 10 µM).
On to `CCc1ccc(-c2nc(CN3CCC(C(=O)NCc4ccccc4OC)CC3)c(C)o2)cc1`, for which the side scatter shift (at 100 µM) is 12.2% (inactive) and the side scatter shift (side scatter shift, at 10 µM) worked out at 14.5%.
On the same counts, the results for `CN(C(=O)c1ccccn1)c1nnc(-c2cccnc2)s1` are 8.3% (inactive) and 2.1%.
As for `COc1ccc(-c2cc(C(F)(F)F)nc(N3CCN(C)CC3)n2)cc1`, the side scatter shift is 25% (inactive) (at 100 µM) and 13.6% (side scatter shift, at 10 µM).
On to `O=C(NCCCN1CCN(c2cccc(Cl)c2)CC1)c1cccc(N2CCCC2=O)c1`, for which the side scatter shift runs as follows: (at 100 µM) 50.5% (active); (side scatter shift, at 10 µM) 7.7%.
Take `O=C(Cc1ccc(-n2cccc2)cc1)NCc1cccs1`: the side scatter shift was 28.8% (inactive) (at 100 µM) and 13.2% (side scatter shift, at 10 µM).
For `c1cncc(-c2nc3ccccc3o2)c1`, the side scatter shift is 10.2% (inactive) (at 100 µM) and 2.9% (side scatter shift, at 10 µM).
Regarding `O=C(CCn1c(=O)[nH]c2ccccc2c1=O)NCCCN1CCN(c2cccc(Cl)c2)CC1`, the side scatter shift reads like this: (at 100 µM) 35.7% (inactive); (side scatter shift, at 10 µM) 11.1%.
With `CCCCCn1c(=N)n(CC(O)COc2ccccc2OC)c2ccccc21` (stereo not given), the side scatter shift is 15% (inactive) (at 100 µM) and 25.1% (side scatter shift, at 10 µM).
Take `Cc1ccc2c(c1)NC(=O)C(CC(=O)NCCCN1CCN(c3cc(Cl)ccc3C)CC1)O2` (stereo not given): the side scatter shift is 0% (inactive) (at 100 µM) and 7.35% (side scatter shift, at 10 µM).
On the same counts, the results for `COc1ccc(-c2cc(-c3ccc(F)cc3)nc(N3CCN(C)CC3)n2)cc1` are 33.3% (inactive) and 14.8%.
In the same order, the values of `O=C(NCCCN1CCN(c2cccc(Cl)c2)CC1)c1ccc(N2CCCC2=O)cc1` are 7.7% (inactive) and 10.1%.
Regarding `Cc1ccccc1-c1nc(CN2CCC(C(=O)N3CCN(c4ccccn4)CC3)CC2)c(C)o1`, the side scatter shift (at 100 µM) was 24.7% (inactive) and the side scatter shift (side scatter shift, at 10 µM) is 12.9%.
As for `COc1ccc(OC)c(N=Cc2c(O)[nH]c3ccccc23)c1`, the side scatter shift (at 100 µM) was 7.2% (inactive) and the side scatter shift (side scatter shift, at 10 µM) was found to be 6.1%.
In the same order, the values of `CC1CCCCN1CCNC(=O)c1ccc2c(=O)n(CCc3ccccc3)c(=O)[nH]c2c1` (stereo not given) are 59.5% (active) and 18.2%.
Consider `COc1cccc(-c2cc(C(=O)N3CCN(C(c4ccccc4)c4ccccc4)CC3)no2)c1`, for which the side scatter shift is 9.8% (inactive) (at 100 µM) and 2.7% (side scatter shift, at 10 µM).
On to `CCN1CCN(c2cc(C)c3cc(NC(=O)c4ccc(Br)o4)ccc3n2)CC1`, for which the side scatter shift is, setting by setting: (at 100 µM) 2.8% (active); (side scatter shift, at 10 µM) 32.8%.
In the same order, the values of `Cc1cc(N2CCC(N(C)C3CCCC3)CC2)nc2cc(O)ccc12` are 65.4% (inactive) and 22.5%.
On the same counts, the results for `CCOC(=O)C1=C(C)Nc2nc(SC)nn2C1c1ccc(C(=O)OC)cc1` (stereo not given) are 7.7% (inactive) and 7.15%.
Take `O=c1cc(N2CCc3ccccc3C2)[nH]c(=O)n1C1CCCCC1`: the side scatter shift by setting is: (at 100 µM) 16.8% (inactive); (side scatter shift, at 10 µM) 5.9%.
Turning to `CC(C)CCNC(=O)C1CCN(c2nc3ccccc3o2)CC1`, the side scatter shift (at 100 µM) is 28.8% (inactive) and the side scatter shift (side scatter shift, at 10 µM) was found to be 7.65%.
Take `Cc1cc(N2C(=O)C3C4C=CC(C4)C3C2=O)ccc1Br` (stereo not given): the side scatter shift was 9.6% (inactive) (at 100 µM) and 16.5% (side scatter shift, at 10 µM).
On the same counts, the results for `O=C1c2ccccc2C(Nc2ccc3c(c2)OCO3)N1Cc1ccc2c(c1)OCO2` (stereo not given) are 23.6% (inactive) and 6.65%.
For the compound `O=c1c2ccccc2nnn1CSc1nnc2sc3ccccc3n12`, the side scatter shift runs as follows: (at 100 µM) 15.6% (inactive); (side scatter shift, at 10 µM) 4.8%.
`Nc1ccc(-c2nc3c(Cl)c(N)ccc3[nH]2)cc1`: the side scatter shift reads like this: (at 100 µM) 20.2% (inactive); (side scatter shift, at 10 µM) 4.7%.
With `CCn1c(C(=O)NCCCN2CCc3ccccc3C2)cc2sccc21`, the side scatter shift was 12.5% (inactive) (at 100 µM) and 14.8% (side scatter shift, at 10 µM).
Turning to `COc1ccc(-c2ccc(-c3nnn(CC(C)=O)n3)cc2)cc1`, the side scatter shift (at 100 µM) is 11.7% (inactive) and the side scatter shift (side scatter shift, at 10 µM) turned out to be 2.95%.
`COC(=O)C1=C(C)N=c2s/c(=C/c3cccs3)c(=O)n2C1c1cccs1` (stereo not given): the side scatter shift runs as follows: (at 100 µM) 32.8% (inactive); (side scatter shift, at 10 µM) 12.7%.
Turning to `Cc1oc(-c2ccc(Cl)cc2)nc1CN1CCCC(C(=O)NCCCN2CCCC2=O)C1` (stereo not given), the side scatter shift by setting is: (at 100 µM) 14% (inactive); (side scatter shift, at 10 µM) 13.6%.
In the case of `COc1ccc(CC(=O)Nc2ccc(-c3nnc(-c4ccc(C)cc4)o3)cc2)cc1`, the side scatter shift reads like this: (at 100 µM) 33.3% (inactive); (side scatter shift, at 10 µM) 6.65%.
